# In PubChem BioAssay (NCI):
# About 83,000 compounds went through this panel and 20% of them were active in at least one assay; those are over-represented in the sample as a whole.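 Growth was measured after 48 h exposure to one concentration of compound in 96-well plates. Values under 10 count as active.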 Unmarked numbers belong to inactive results. Calls of active or inactive are those of the source.
# Key:
# Assay in all cases: NCI-60 one-dose screen, 48 h (100 = growth as untreated, 0 = no growth, -100 = all killed)
# Conditions in all cases: 10 µM unless noted
# SK-MEL-2 melanoma = test system: SK-MEL-2 melanoma
# EKVX NSCLC = test system: EKVX NSCLC
# SN12C renal = test system: SN12C renal
# UO-31 renal = test system: UO-31 renal
# TK-10 renal = test system: TK-10 renal
# ACHN renal = test system: ACHN renal
# CAKI-1 renal = test system: CAKI-1 renal
# A498 renal = test system: A498 renal
# CCRF-CEM leukemia = test system: CCRF-CEM leukemia
# MOLT-4 leukemia = test system: MOLT-4 leukemia
# RPMI-8226 leukemia = test system: RPMI-8226 leukemia
# OVCAR-8 ovarian = test system: OVCAR-8 ovarian
# OVCAR-5 ovarian = test system: OVCAR-5 ovarian
# OVCAR-4 ovarian = test system: OVCAR-4 ovarian
# SK-OV-3 ovarian = test system: SK-OV-3 ovarian
# OVCAR-3 ovarian = test system: OVCAR-3 ovarian
# HS 578T breast = test system: HS 578T breast
# NCI/ADR-RES ovarian = test system: NCI/ADR-RES ovarian
# IGROV1 ovarian = test system: IGROV1 ovarian
Compound,growth (SK-MEL-2 melanoma),growth (EKVX NSCLC),growth (SN12C renal),growth (UO-31 renal),growth (TK-10 renal),growth (ACHN renal),growth (CAKI-1 renal),growth (A498 renal),growth (CCRF-CEM leukemia),growth (MOLT-4 leukemia),growth (RPMI-8226 leukemia),growth (OVCAR-8 ovarian),growth (OVCAR-5 ovarian),growth (OVCAR-4 ovarian),growth (SK-OV-3 ovarian),growth (OVCAR-3 ovarian),growth (HS 578T breast),growth (NCI/ADR-RES ovarian),growth (IGROV1 ovarian)
O=C(NC(Cc1nnc2n(Cc3ccccc3)c(=O)c3c4c(sc3n12)CCCC4)c1ccc(Cl)cc1)c1ccccc1 (configuration not stated),95.7%,94.6%,92.4%,-5.74% (active),99%,67.5%,94.3%,83.5%,80.5%,53.1%,67.9%,91.3%,104%,81%,109%,90.4%,91.3%,93.9%,–
O=c1[nH]nc(-c2ccccc2)c2c(-c3ccccc3)onc12,30.7%,25.4%,56.3%,16.9%,62.5%,47.5%,28.7%,7.76% (active),21.3%,30.2%,19.5%,54.3%,58.7%,64.1%,15.4%,-15.8% (active),–,30.4%,13.2%
Cc1ccc(C(=NN=C(N)N)c2ccc(C)cc2)cc1,-4.66% (active),52.4%,22.6%,21%,12.9%,23.8%,27.1%,17.1%,14.7%,5.74% (active),1.96% (active),6.75% (active),30.8%,31.2%,-10.8% (active),-34.8% (active),32.4%,6.63% (active),5.38% (active)
Cc1ccc(Cl)cc1NC(=O)c1cc2ccccc2cc1O,-12.3% (active),4.4% (active),-21.8% (active),-8.04% (active),-1.32% (active),-15% (active),-16.8% (active),-31.4% (active),-22.3% (active),-37.4% (active),-58.2% (active),7.85% (active),-5.91% (active),3.71% (active),–,-25.9% (active),-21% (active),-27.9% (active),-5.94% (active)
CNC(=O)CCN1CCN(CC/C=C2\c3ccccc3Sc3ccc(Cl)cc32)CC1,28.5%,103%,95.5%,53.9%,81.4%,94.3%,94%,74.5%,90.2%,50.9%,70.1%,88.5%,96.3%,105%,122%,57.8%,65.4%,98.3%,–
Cc1ccc(NS(=O)(=O)c2ccc3c(c2)C(=O)CC(c2ccc(C(=O)C(C)C)cc2)N3)cc1C (configuration not stated),64.2%,22.7%,76.4%,51.7%,77.9%,55.1%,55.9%,45.2%,50.3%,54.5%,–,73.4%,80.1%,62.9%,74.4%,74.4%,73.2%,56.3%,66.8%
CCCCNC(=O)Oc1ccc2c(=O)c3sc4c(=O)c5ccccc5c(=O)c4c3c(=O)c2c1,-54.7% (active),-77.7% (active),-86.3% (active),-56.7% (active),-95.2% (active),-88.9% (active),-75.4% (active),-98.8% (active),-29.4% (active),-44.4% (active),-41.9% (active),-20.4% (active),-73.6% (active),–,-93.9% (active),-69.5% (active),2.8% (active),-19.3% (active),-25.6% (active)
COC(=O)/C=C1\S/C(=N\NS(=O)(=O)c2ccc(C)cc2)N(c2ccccc2)C1=O,107%,100%,98.6%,90.8%,109%,104%,96.6%,80.6%,101%,93.9%,106%,–,109%,91%,111%,105%,98.9%,108%,103%
COc1cc(OC)cc(C2CC(=O)Nc3c2c(C)nn3-c2nc3ccccc3[nH]2)c1 (configuration not stated),38.4%,17.7%,20%,13.1%,24.2%,19.3%,30.3%,-10.1% (active),4.69% (active),-8.06% (active),-8.64% (active),17.8%,–,42.4%,-2.88% (active),7.11% (active),27.1%,64.3%,14.6%
CC(=O)N1C(=S)NC(=O)C1Cn1c(-c2ccccc2)nc2ccccc21 (configuration not stated),109%,96.3%,98.6%,80.8%,121%,100%,90.4%,70.7%,97.1%,96.5%,97.3%,102%,–,102%,94.3%,101%,96%,102%,92.5%
CN1C(=O)N(C)C2C1NN=c1s/c(=C\c3ccccc3)c(=O)n12 (configuration not stated),48.4%,78.5%,50.1%,44.8%,10%,29.4%,33.5%,4.23% (active),42.2%,58.1%,61.6%,60%,–,66.6%,47.6%,8.76% (active),40.7%,32.5%,46.4%
O=C(/C=C/c1c(Cl)nc2sccn12)c1nccs1,80.3%,97.5%,89%,81.8%,118%,89.1%,78.8%,72.2%,93.4%,89.3%,83.7%,93.9%,73.2%,–,89.8%,90.9%,65.5%,99.3%,101%
